Several values for one entry are separate records, joined by “and”; a condition that tells them apart may be missing. Identical values can stand only once. Hit rate of the full screen: of about 5,500 compounds, about 2,000 (36%) were called active. Roughly 18% stayed inconclusive and do not appear here. Rule as the data show it: active = normalized growth mostly below about 0.91 (no sharp cut-off); inconclusive = no clear call, values can overlap the other calls; inactive = mostly above about 0.92. Some of the results follow.
Test: chemical genetic growth profiling, strain panel (AID 1159580);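 also: tested at 20 µM; growth read once vehicle control cultures reached saturation at 30 °C; 1 = growth at the plate median or of vehicle wells; lower values mean less growth of the strain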
Conditions: S. cerevisiae deletion strains, growth OD

Measured: normalized growth

CC(C[N+](C)(C)C)OC(N)=O (centres undefined)
inactive: locus YAL013W, strain DEP1, hits give low values 0.991 | locus YAL021C, strain ccr4, hits give low values 1.05 | locus YAL026C, strain drs2, hits give low values 1.03 | locus YAL030W, strain snc1, hits give low values 1.02 | locus YAL040C, strain CLN3, hits give low values 1 | locus YBL061C, strain skt5, hits give low values 1.03 | locus YBR009C, strain hhf1, hits give low values 1.01 | locus YBR021W, strain FUR4, hits give low values 1.01 | locus YBR023C, strain chs3, hits give low values 1.03 | locus YBR171W, strain sec66, hits give low values 1.05 | locus YBR229C, strain ROT2, hits give low values 0.994 | locus YBR231C, strain swc5, hits give low values 1.01 | locus YBR279W, strain paf1, hits give low values 1.03 | locus YCL011C, strain gbp2, hits give low values 1.01 | locus YCL016C, strain dcc1, hits give low values 1.03 | locus YCL029C, strain bik1, hits give low values 0.988 | locus YCL061C, strain MRC1 (second series), hits give low values 1 | locus YCL061C, strain MRC1, hits give low values 1.01 | locus YCL069W, strain vba3, hits give low values 1.03 | locus YCR088W, strain abp1, hits give low values 1.03 | locus YDL005C, strain med2, hits give low values 1.01 | locus YDL035C, strain GPR1, hits give low values 1.04 | locus YDL040C, strain nat1, hits give low values 1.02 | locus YDL074C, strain BRE1, hits give low values 0.947 | locus YDL101C, strain DUN1, hits give low values 0.976 | locus YDL185W, strain tfp1, hits give low values 0.981 | locus YDL192W, strain arf1, hits give low values 0.983 | locus YDR001C, strain nth1, hits give low values 1.03 | locus YDR069C, strain doa4, hits give low values 1.01 | locus YDR101C, strain arx1, hits give low values 0.991 | locus YDR137W, strain rgp1, hits give low values 1.04 | locus YDR150W, strain NUM1, hits give low values 1.01 | locus YDR159W, strain sac3, hits give low values 0.982 | locus YDR162C, strain NBP2, hits give low values 1.02 | locus YDR195W, strain ref2 1 | locus YDR297W, strain sur2, hits give low values 1.02 | locus YDR318W, strain mcm21, hits give low values 0.985 | locus YDR334W, strain swr1, hits give low values 1.03 | locus YDR335W, strain msn5, hits give low values 1.03 | locus YDR363W, strain ESC2, hits give low values 0.974 | locus YDR388W, hits give low values 0.992 | locus YDR392W, strain spt3, hits give low values 0.962 | locus YDR502C, strain sam2, hits give low values 0.991 | locus YEL003W, strain gim4, hits give low values 1.01 | locus YEL037C, strain rad23, hits give low values 1.04 | locus YEL061C, strain CIN8 (second series), hits give low values 1.03 | locus YEL061C, strain CIN8, hits give low values 0.995 | locus YER002W, strain NOP16, hits give low values 1.02 | locus YER015W, strain faa2, hits give low values 1.02 | locus YER016W, strain bim1, hits give low values 1.02 | locus YER110C, hits give low values 0.972 | locus YER111C, strain swi4, hits give low values 1.04 | locus YER155C, strain BEM2 (second series), hits give low values 0.998 | locus YER155C, strain BEM2, hits give low values 0.986 | locus YER167W, strain BCK2, hits give low values 1.01 | locus YFR010W, strain ubp6, hits give low values 1.02 | locus YGL078C, strain dbp3, hits give low values 0.982 | locus YGL086W, strain mad1, hits give low values 0.984 | locus YGL167C, strain pmr1, hits give low values 1.04 | locus YGL173C, strain kem1, hits give low values 1.01 | locus YGL227W, strain vid30, hits give low values 1.02 | locus YGL240W, strain doc1, hits give low values 1.01 | locus YGL248W, strain PDE1, hits give low values 0.987 | locus YGL253W, strain hxk2, hits give low values 1.02 | locus YGR078C, strain PAC10, hits give low values 0.986 and 0.968 | locus YGR135W, strain pre9, hits give low values 0.987 | locus YGR229C, strain SMI1, hits give low values 1.03 | locus YGR252W, strain gcn5, hits give low values 1.04 | locus YHR013C, strain ard1, hits give low values 1.03 | locus YHR027C, strain rpn1, hits give low values 1.03 | locus YHR030C, strain SLT2, hits give low values 0.991 and 0.986 | locus YHR079C, strain IRE1 (second series), hits give low values 0.975 | locus YHR079C, strain IRE1, hits give low values 0.976 | locus YHR094C, strain hxt1, hits give low values 0.982 | locus YHR129C, strain ARP1, hits give low values 0.988 | locus YHR142W, strain chs7, hits give low values 1.04 | locus YHR200W, strain rpn10, hits give low values 0.987 | locus YIL066C, strain RNR3, hits give low values 1.01 | locus YIL073C, strain SPO22, hits give low values 1.04 | locus YIL125W, strain kgd1, hits give low values 0.979 | locus YIR030C, strain dcg1, hits give low values 0.976 | locus YJL092W, strain hpr5, hits give low values 1.02 | locus YJL095W, strain BCK1 (second series), hits give low values 1.05 | locus YJL095W, strain BCK1, hits give low values 0.985 and 0.982 | locus YJL115W, strain asf1, hits give low values 1.04 | locus YJL129C, strain trk1, hits give low values 1.04 | locus YJL134W, strain LCB3, hits give low values 0.989 | locus YJL154C, strain vps35, hits give low values 1.03 | locus YJL164C, strain tpk1, hits give low values 1.03 | locus YJL166W, strain qcr8, hits give low values 1.01 | locus YJL168C, strain set2, hits give low values 0.981 | locus YJL187C, strain SWE1 (second series), hits give low values 0.987 | locus YJL187C, strain SWE1, hits give low values 1.03 | locus YJR043C, strain POL32, hits give low values 1.05

Reference: PubChem BioAssay AID1159580 (chemical genetic matrix, 2015)
